Screening data deposited in PubChem by several laboratories.
AddAB inh: less growth of phage-infected E. coli with AddAB. 330,000 tested, 0.29% active. inhibition, % at 11.9 µM. E. coli expressing H. pylori AddAB, absorbance growth; in the data active = inhibition above about 12%;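 also: 0% = vehicle wells of infected cells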
phage Ecoli inh: E. coli growth loss with phage present | growth absorbance | inhibition, % at 11.9 µM | 360,000 tested, 0.26% active; in the data active = inhibition above about 11%
E coli growth-1: bacterial growth inhibition, counter-screen for AddAB inhibitors | E. coli V3065 growth, OD600 absorbance, 18 h | inhibition, % at 11.9 µM | 330,000 tested, 0.27% active;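 active = inhibition above the campaign's mean inhibition across all tested compounds plus 3 SD, cut at about 9.9% in these data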;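 also: uninfected addAB+ strain grown without phage in ampicillin broth; 0% = DMSO wells and 100% = ciprofloxacin 0.95 µg/ml wells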
E coli growth-2: blocks Escherichia coli growth; OD600, 23 h; hits give low values; OD600 absorbance (test concentration not listed); 330,000 tested, 0.21% active;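 active = OD600 absorbance below the run mean of sample wells minus 3.6 SD, in any replicate, cut at about 0.56 in these data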
Tat export inh: inhibitors of E. coli Tat protein transport. 340,000 tested, 0.036% active. AID 488895. E. coli MC4100 TorA-mCherry Tat export, fluorescence. inhibition, % at 10 µM;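 active = mean replicate inhibition at least 50% and at least half of replicates individually reaching 50%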;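 also: exported cargo escapes ClpAP degradation while cytoplasmic cargo is degraded and loses fluorescence; 0% = median of neutral control wells and 100% = median of NaSCN control wells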
Numbers without * were called inactive; nt = no result given; ! = a repeat was not active. Compounds with a hit are over-represented: about 0.5% of the library has one in this group of screens.

SMILES	AddAB inh	phage Ecoli inh	E coli growth-1	E coli growth-2	Tat export inh
CC(C)(C)Nc1ncnc2sc(-c3ccccc3)cc12	3.4	5.6	0.8	0.639	-3.8
O=C(/C=C/c1ccccc1)NC(=S)NNC(=O)c1cccnc1	-2.6	-3.7	-6.0	0.72	4.3
COc1ccccc1NC(=O)CN(Cc1ccco1)C(=O)c1cc2ccccc2o1	1.6	nt	-2.7	0.538*	3.0
O=[N+]([O-])c1ccc(N=Nc2c(Cl)cc(O)cc2Cl)cc1	-0.3	0.6	0.5	0.403*	-4.8
Cn1cc(C=NNC(=O)c2ccc(C#N)cc2F)c2ccccc21	nt	nt	nt	0.674	nt
O=C(NNc1ccc(Cl)cc1)c1sccc1Cl	-0.2	1.2	1.9	0.498*	3.8
N#Cc1ccc(-c2ccc(C3Nc4ccccc4C(=O)N3O)o2)cc1 (stereo unspecified)	8.3	7.6	5.9	0.693	-7.3
Nc1nc(F)nc2c1ncn2C1OC(CO)C(O)C1O (stereo unspecified)	nt	nt	nt	0.454*!	nt
CC(C)(C)/C(O)=C(/C#N)c1nc2ccccc2[nH]1	-2.0	-3.3	0.0	nt	7.1
CC(C)c1c(C(=O)NN=Cc2ccoc2)nnn1-c1nonc1N	nt	nt	nt	0.703	nt
O=[N+]([O-])c1ccc(NC(=S)NCCc2ccc(F)cc2)cc1	10.9	9.1	9.7	0.461*	-13.8
CCOc1ccc(NS(=O)(=O)c2ccc(C(=O)NNC(=O)c3ccccc3O)cc2)cc1	6.5	3.9	-0.2	0.516*	-11.5
O=C(Nc1ccc([N+](=O)[O-])cc1)Nc1ccc(Cl)cc1F	7.0	10.7	9.8*	0.651	-3.0
Cc1cc(O)c(C(C)C)cc1N=Nc1ccccc1C(=O)O	-2.0	-2.1	-0.8	0.661	3.1
Cc1nnc(SCC2=C(C(=O)O)N3C(=O)C(NC(=O)Cn4nc(C(F)F)cc4C)C3SC2)s1 (stereo unspecified)	2.9	4.1	-1.0	0.488*	-7.2
FC(F)(F)c1ccc(Cl)c(NC(=S)NN=Cc2ccccc2Cl)c1	nt	nt	nt	0.679	nt
O=C(Nc1ccccc1)Nc1ccc(Cl)c([N+](=O)[O-])c1	7.2	3.2	6.2	0.483*	-3.5
O=c1oc(Nc2cccc(F)c2)nc2ccccc12	4.4	1.8	0.7	0.666	-6.8
CCOC(=O)c1sc(NC(=O)Nc2ccccc2)cc1C	9.2	10.6	6.2	0.532*	-10.6
CCCCCCCCCCCCN1[C@@H](CC(=O)O)c2cc(C(F)(F)F)ccc2S1(=O)=O	1.8	4.9	0.0	nt	51.8*
CN(C)C=NNC(=O)C1Cc2c(ccc3ccccc23)O1 (stereo unspecified)	nt	nt	nt	0.677	nt
CCOC(=O)C1C2COc3ccc(C)cc3C2N2C(=O)c3cc(OC)c(OC)cc3NC(=O)[C@@]12C (stereo partly specified)	nt	nt	nt	0.642	nt
O=c1c(Br)ccc(Br)cc1Br	nt	7.3	nt	0.523*	6.3
O=S1(=O)CCOCC(c2ccccc2)N1Cc1ccccc1 (stereo unspecified)	nt	nt	nt	0.681	nt
Cc1cc(Cl)c2ccc3ccccc3c2n1	0.3	2.5	-0.4	0.69	-1.8
SMILES	AddAB inh	phage Ecoli inh	E coli growth-1	E coli growth-2	Tat export inh
Cc1ncc(CO)c(C=NNC(=S)Nc2ccc(F)cc2)c1O	nt	nt	nt	0.701	nt
CCCCCCCCCn1c2c(c(=N)c3c1CCC3)CCCC2	nt	nt	nt	0.43*	29.6
Oc1c(CN2CCCCC2)cc(Br)c2cccnc12	4.1	8.9	1.5	0.169*	2.2
CCc1cc(OCCN(C)C)ccc1Cl	-1.1	-4.4	0.8	0.712	-2.2
C[C@H]1COc2c(C3(N)CC3)c(F)cc3c(=O)c(C(=O)O)cn1c23	100.3*	nt	101.6*	nt	nt
CC(=O)Nc1cccc(C(C)=NNC(=O)c2ccc(Cl)cc2Cl)c1	nt	nt	nt	0.614	nt
Cc1cccc(NCC(=O)NN=Cc2cccc(Br)c2)c1	nt	nt	nt	0.678	nt
NC(=O)c1ccc(N=Cc2ccc([N+](=O)[O-])s2)cc1	7.9	5.7	2.6	0.347*	-1.9
Cc1noc(C)c1COC(=O)c1cccc(S(=O)(=O)N2CCOCC2)c1	3.2	1.6	2.0	0.702	53.3*
COc1cc(NS(=O)(=O)c2ccc(N)cc2)ncn1	21.3*	nt	15.5*	nt	nt
Cc1conc1NC(c1cccs1)c1ccc2cccnc2c1O (stereo unspecified)	13*	nt	13*	nt	nt
C=C1c2cccc(O)c2C(=O)C2C(=O)[C@]3(O)C(=O)C(C(N)=O)C(=O)C(N(C)C)C3C(O)C12 (stereo partly specified)	nt	nt	nt	0.067*	nt
CC12CCC(C(=O)N(CSC(=S)NN=Cc3ccccc3)C1=O)C2(C)C (stereo unspecified)	nt	nt	nt	0.651	nt
Nc1ncn(C2O[C@H](CO)[C@@H](O)[C@H]2O)c(=O)n1 (stereo partly specified)	96.5*	nt	95.8*	nt	nt
S=C(NCCNCc1ccccc1)NC1CCCCC1	98.4*	nt	97.6*	nt	nt
COc1ccc(NC(=O)Nc2cccc([N+](=O)[O-])c2)cc1Cl	1.9	5.8	-0.9	0.524*	1.7
Cc1cc(C)cc(N=Cc2ccc([N+](=O)[O-])s2)c1	2.0	8.4	0.4	0.54*	1.0
O=[N+]([O-])c1ccc(O)c2cccnc12	-2.6	2.7	0.1	0.633	-12.6
O=C(Nc1ccc(Cl)cc1)Nc1cc([N+](=O)[O-])ccc1F	3.0	3.5	1.3	0.601	-10.9
COc1ccc(Cl)cc1NS(=O)(=O)c1c(C)nc2sccn2c1=O	3.4	2.5	-0.5	0.751	3.6
O=C1CN(S(=O)(=O)c2cc(Br)ccc2Br)CCN1	2.0	2.2	-0.1	0.693	-2.9
c1ccc(CNc2nc(NCc3ccccc3)c3ccccc3n2)cc1	6.3	nt	1.0	0.439*	-2.6
Oc1c(C(c2cccs2)N2CCN(c3ccccc3)CC2)ccc2cccnc12 (stereo unspecified)	11.7	nt	9.3	nt	nt
O=C(COc1c(Br)cc(Br)c2cccnc12)N1CCCCC1	-4.2	-4.9	-6.0	0.698	-11.4
Nc1ccc2ncccc2c1N	-1.9	1.7	-4.8	0.664	3.6
SMILES	AddAB inh	phage Ecoli inh	E coli growth-1	E coli growth-2	Tat export inh
CCOc1ccc(C=CC2=CC(C)(C)NC(=S)N2)cc1	nt	nt	nt	0.674	nt
Cc1c(-n2c(SCC(C)C)nc3ccccc3c2=O)c(=O)n(-c2ccccc2)n1C	-1.9	0.4	-0.3	0.391*	-1.3
CCCS(=O)(=O)N1CCCC(C(=O)NCCCN2CCCC2=O)C1 (stereo unspecified)	15.1*	-0.1	10.8*	0.681	4.0
Clc1ccc2[nH]c3c(c2c1)CCc1cn[nH]c1-3	1.3	2.1	-0.9	0.562*	3.0
CC(=O)Nc1ccc(S(=O)(=O)N2CCN(c3cc(C(F)(F)F)ccn3)CC2)cc1	-0.8	0.5	-2.4	0.11*	2.6
OCc1ccc(O)c2ncccc12	-0.8	5.2	3.5	0.784	-5.6
CCn1cc(C(=O)O)c(=O)c2cc(F)c(N/N=C/c3ccccc3)cc21	2.0	1.0	-0.7	nt	0.4
Cc1ccc(Nc2cc(C)c3c(O)cccc3n2)cc1C	3.9	1.2	1.6	0.503*	7.5
COc1cc2nc(Nc3ccc(C)c(Cl)c3)nc(N)c2cc1OC	1.0	3.3	0.6	0.586	-15.4
Cc1ccc(C(C)C)c(OCc2ccc(C(=O)NN=Cc3ccc(O)cc3O)cc2)c1	nt	nt	nt	0.68	nt
Cc1cccc(NC(=O)c2nc[nH]c2C(=O)NC(CCCCNC(=O)OC(C)(C)C)C(=O)OC(C)(C)C)c1 (stereo unspecified)	nt	nt	nt	0.716	nt
CC(C)(C)OC(=O)CNC(=O)c1[nH]cnc1C(=O)NC(CCCCNC(=O)OC(C)(C)C)C(=O)OC(C)(C)C (stereo unspecified)	nt	nt	nt	0.67	nt
